Results on 59 compounds are retold here after PubChem BioAssay AID449762 (Southern Research Specialized Biocontainment Screening …, 2010).

Each structure is given as a SMILES string. In all, about 330,000 compounds went through this assay and about 1,900 (0.58%) were called active. Inconclusive results (about 4%) are left out. A selection follows. Measured potencies and affinities stand elsewhere. A number with no mark means an inactive call. Rule as the data show it: inconclusive = inhibition above about 70% without an active follow-up result; inactive = below that.

The nature of the experiment: M. tuberculosis growth inhibition, HTS (AID 449762).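 Also: bacterial growth assessed after seven days of incubation.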 To be noted: M. tuberculosis H37Rv growth inhibition, 7H9 media; at 25 µM; hits give high values.
The inhibition is the change of the read-out against control, counted positive when it falls. Regarding `CN1CCN(C(=O)/C(=C/c2ccc(F)cc2)c2ccsc2)CC1`, the inhibition is -3.93%.

Consider `CCS(=O)(=O)C1=NN2C(=N)/C(=C\c3ccc(OC(=O)c4ccco4)c(OC)c3)C(=O)N=C2S1`, for which the inhibition was 3.16%.

As for `COc1cc(/C=C2\C(=N)N3N=C(S(=O)(=O)CC(C)C)SC3=NC2=O)ccc1OC(=O)c1ccco1`, the inhibition is 0.47%.

Turning to `Cc1cc(C)c(NS(=O)(=O)c2ccc(Cl)c(C(=O)O)c2)c(C)c1`, the inhibition was -6.92%.

`O=C(NCCCNc1ccc([N+](=O)[O-])cc1)C(F)(F)F`: the inhibition was -6.92%.

For the compound `CCn1c(COc2ccc(OC)cc2)nnc1SCc1nc2ccccc2c(=O)[nH]1`, the inhibition is -7.06%.

Consider `Cc1oc(-c2cccc(C(F)(F)F)c2)nc1CN1CCN(c2ccccn2)CC1`, for which the inhibition was 63.4%.

As for `CCN(CC)c1ccc(/C=N\N2CCN(Cc3ccc(C)cc3)CC2)cc1`, the inhibition is 38%.

In the case of `COc1ccc(C(=O)NC(=S)NNC(=O)c2ccco2)cc1`, the inhibition was 70.2%.

As for `O=C(NC(=S)NNC(=O)c1cc2ccccc2cc1O)c1ccco1`, the inhibition is 2.19%.

On to `CCOc1ccc(/C=N/NC(=O)C(C)N(c2ccc(OC)cc2)S(C)(=O)=O)cc1` (centres undefined), for which the inhibition is -10.4%.

Consider `Cc1ccc(N(CCC#N)C(=O)COC(=O)c2nc3nc(C)cc(C)n3n2)cc1`, for which the inhibition was -2.21%.

With `Cc1nc(N2CCN(c3ccccn3)CC2)c2c(C)c(C(=O)N3CCN(c4ccccc4F)CC3)sc2n1`, the inhibition was 61.9%.

As for `Cc1nc(N2CCN(c3ccccn3)CC2)c2c(C)c(C(=O)N3CCN(c4cccc(Cl)c4)CC3)sc2n1`, the inhibition was 60.4%.

Consider `CCCC(=O)Nc1nc2ccc(C(=O)OCC)cc2s1`, for which the inhibition is -1.4%.

As for `O=C(CNC(=O)C1CCCCC1)OCn1nnc2ccccc2c1=O`, the inhibition was 12.9%.

As for `O=C(CN1C(=O)C2CCCCC2C1=O)OCn1nnc2ccccc2c1=O` (centres undefined), the inhibition is 2.65%.

As for `COc1ccc(C)cc1NC(=O)CCCN1C(=O)CN(C)C1=O`, the inhibition is 4.23%.

Regarding `CCN1CCN(C(=O)c2ccc(N3CC4CC(C3)c3cccc(=O)n3C4)c([N+](=O)[O-])c2)CC1` (centres undefined), the inhibition was 2.16%.

`Cc1ccc(CNC(=O)c2ccc(S(=O)(=O)N(C)C)cc2)n1C`: the inhibition is 3.61%.

In the case of `COC(=O)c1c(NC(=O)c2ccccc2)sc2c1CC(C)(C)NC2(C)C`, the inhibition was -11.2%.

For the compound `CC1(C)Cc2c(sc(NC(=O)c3ccc(C(=O)c4ccccc4)cc3)c2C#N)C(C)(C)N1`, the inhibition is 2.99%.

As for `COc1ccc(C2Nc3ccccc3C(=O)N2c2ccc(C)cc2)cc1COc1ccccn1` (centres undefined), the inhibition is -5.39%.

As for `Cc1ccc(C)c(S(=O)(=O)N2CCN(CC(=O)Nc3cc(C)on3)CC2)c1`, the inhibition was 1.82%.

In the case of `O=C(N/N=C/c1ccc[nH]1)c1cccc(Br)c1`, the inhibition was 47%.

`O=C(N/N=C/c1ccc[nH]1)c1cccnc1`: the inhibition was -9.86%.

As to `COc1ccc(CCNC(=O)C2CCCN2S(=O)(=O)c2ccc(F)cc2)cc1OC` (centres undefined), the inhibition was 0.4%.

As for `O=C(CN(Cc1ccco1)C(=O)Cn1nnc(-c2cccs2)n1)NCc1ccccc1`, the inhibition was 4.1%.

As for `COC/C=C/C1=CC2=CC(=O)C(C)(OC(=O)c3cnc4ccccc4n3)C(=O)C2=CN1c1ccc(CO)cc1` (centres undefined), the inhibition was 3.29%.

As for `O=C(c1ccc2c(=O)n(Cc3ccccc3)c(=S)[nH]c2c1)N1CCCC1`, the inhibition is -3.86%.

`CC(CCN1CCC(n2nccc2NC(=O)c2ccccc2Cl)CC1)c1ccccc1` (centres undefined): the inhibition is 15.6%.

In the case of `Cc1nc(SCc2ccccc2F)c2cnn(-c3ccccc3)c2n1`, the inhibition was 9.04%.

Consider `Cc1ccc(-c2nc(C(=O)NCCCN3CCOCC3)cc3c2[nH]c2ccccc23)cc1`, for which the inhibition was -3.27%.

For `COc1cccc(-c2nc(C(=O)NCCCN3CCOCC3)cc3c2[nH]c2ccccc23)c1`, the inhibition was -10%.

Regarding `Cc1ccc(OCCn2ncc3ccccc3c2=O)c(C)c1`, the inhibition is 9.3%.

Consider `COc1ccc2c(c1)C(=NO)c1cc(OC)ccc1-2`, for which the inhibition was -4.82%.

As to `ON=C1c2cc(OCCN3CCCCC3)ccc2-c2ccc(OCCN3CCCCC3)cc21`, the inhibition was 7.74%.

Take `CC1CCCC(C)N1C(=O)COC(=O)c1ccccc1O` (centres undefined): the inhibition is 2.65%.

Consider `O=c1[nH]c2ccccc2nc1-c1ccc(Cl)cc1`, for which the inhibition was 2.14%.

As for `O=c1[nH]c2ccccc2nc1-c1ccccc1`, the inhibition is -0.96%.

For `O=C(N/N=C/C=C/c1ccco1)C(O)c1ccccc1` (centres undefined), the inhibition was 50.7%.

In the case of `O=C(CCCCCCCC(=O)c1ccccc1)c1ccccc1`, the inhibition was 4.08%.

For the compound `O=C(CCCCCCC(=O)c1ccccc1)c1ccccc1`, the inhibition is -5.92%.

Turning to `COCC(=O)NC1(c2nnnn2CCOC(=O)Nc2ccc(Cl)cc2)CCCCC1`, the inhibition was -9.42%.

For `S=C(NCCNC(=S)Nc1ccccc1Cl)Nc1ccccc1Cl`, the inhibition was 4.51%.

Regarding `S=C(Nc1ccccc1Cl)Nc1ccc(Cl)cc1Cl`, the inhibition was -2.8%.

Turning to `CCC(Sc1nnc2c3ccccc3n(CC)c2n1)C(=O)Nc1sc2c(c1C#N)CCCC2` (centres undefined), the inhibition is 1.09%.

As for `O=[N+]([O-])c1ccc(Nc2nc(NCCO)nc(N3CCCC3)n2)cc1`, the inhibition is 7.94%.

As for `O=[N+]([O-])c1ccc(Nc2nc(N3CCOCC3)nc(N3CCOCC3)n2)cc1`, the inhibition was -0.58%.

Consider `S=C(Nc1ccccc1Cl)N(CCCN1CCOCC1)Cc1ccco1`, for which the inhibition was 0.76%.

Regarding `Cc1ccc2nc(-c3cccc(Br)c3)cc(C(=O)NC3CC3)c2c1`, the inhibition was -6.86%.

Turning to `Cc1ccc(-c2cc(C(=O)NC3=NCCS3)c3cc(Br)ccc3n2)o1`, the inhibition was 8.99%.

For the compound `CCN(Cc1ccccc1)C(=O)COC(=O)c1cc(S(=O)(=O)Nc2c(C)n(C)n(-c3ccccc3)c2=O)ccc1C`, the inhibition was 5.3%.

Take `CCCCCN(C(=O)CCCSc1nncs1)c1c(N)n(CCCC)c(=O)[nH]c1=O`: the inhibition is 3.89%.

Consider `CN(C)c1ccc(/C=C/[N+](=O)[O-])cc1`, for which the inhibition is 39%.

As for `CCN(CC)c1ccc(/C=C/[N+](=O)[O-])cc1`, the inhibition was 0.21%.

In the case of `Cc1ccc(/C=N/NC(=O)c2csc(C)c2)o1`, the inhibition is 4.06%.

Take `O=[N+]([O-])c1ccc(Sc2cccc3cccnc23)c([N+](=O)[O-])c1`: the inhibition was 65.5%.

Consider `O=c1cc(-c2ccccc2)nc(Sc2ccc([N+](=O)[O-])cc2[N+](=O)[O-])[nH]1`, for which the inhibition was 57.1%.
